For three compounds, AC50 and outcome results are on record in PubChem BioAssay (EPA / NIEHS).

Active and inactive are the calls of the source. The calls were made as follows: active = hit-call score of the fitted dose curve at least 0.9, where 1 is the maximum; inactive = score below 0.9.

By AC50 is commonly meant the concentration at which the activity in the assay is half-maximal.

Read-out in assay [1]: TIMP metallopeptidase inhibitor 1 (TIMP1), TIMP1 (gene 7076)
Description: BSK_hDFCGF_TIMP1: BioMAP Diversity Plus: hDFCGF Assay for TIMP metallopeptidase inhibitor 1 (TIMP1) Biomarker Activity (AID 2283062). The settings on record: primary human foreskin fibroblasts; actives raise or lower the signal. In outline: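 Primary human foreskin fibroblasts in the hDFCGF system were dosed with compound for 24 h, then TIMP-1 was measured by ELISA. Activity was fitted bidirectionally relative to DMSO control; parallel SRB staining assessed cytotoxicity.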

Read-out in assay [2]: Monokine induced gamma interferon (MIG), CXCL9 (gene 4283)
Description: BSK_hDFCGF_MIG: BioMAP Diversity Plus: hDFCGF Assay for Monokine induced gamma interferon (MIG) Biomarker Activity (AID 2283063). The settings on record: primary human foreskin fibroblasts; actives raise or lower the signal. In outline: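 ELISA read-out of MIG from primary human dermal fibroblasts 24 h post-dosing. Gain or loss of signal fitted bidirectionally, DMSO as baseline.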

Read-out in assay [3]: Matrix Metallopeptidase 1 (MMP1), MMP1 (gene 4312)
Description: BSK_hDFCGF_MMP1: BioMAP Diversity Plus: hDFCGF Assay for Matrix Metallopeptidase 1 (MMP1) Biomarker Activity (AID 2283064). The settings on record: primary human foreskin fibroblasts; actives raise or lower the signal. Put shortly: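 hDFCGF primary fibroblasts (human foreskin); chemical added; 24 h; MMP1 by ELISA; bidirectional fit vs DMSO.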

Read-out in assay [4]: Vascular cell adhesion molecule 1 (VCAM1), VCAM1 (gene 7412)
Description: BSK_hDFCGF_VCAM1: BioMAP Diversity Plus: hDFCGF Assay for Vascular cell adhesion molecule 1 (VCAM1) Biomarker Activity (AID 2283065).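 As to AC50: VCAM-1 protein level quantified by ELISA after 24 h chemical exposure.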 The settings on record: primary human foreskin fibroblasts; actives raise or lower the signal. Put shortly: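 Primary human foreskin fibroblasts (hDFCGF system) were dosed with chemical and VCAM-1 was measured by ELISA 24 h later. Bidirectional curve fitting used DMSO as negative control and activity baseline.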

Read-out in assay [5]: Plasminogen activator inhibitor-1 (PAI1), SERPINE1 (gene 5054)
Description: BSK_hDFCGF_PAI1: BioMAP Diversity Plus: hDFCGF Assay for Plasminogen activator inhibitor-1 (PAI1) Biomarker Activity (AID 2283066). The settings on record: primary human foreskin fibroblasts; actives raise or lower the signal. In outline:
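Primary dermal fibroblasts (human foreskin), hDFCGF system; compound 24 h; PAI-1 by ELISA; bidirectional fit vs DMSO control.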

Read-out in assay [6]: Intercellular Adhesion Molecule 1 (ICAM1), ICAM1 (gene 3383)
Description: BSK_KF3CT_ICAM1: BioMAP Diversity Plus: KF3CT Assay for Intercellular Adhesion Molecule 1 (ICAM1) Biomarker Activity (AID 2283067). The settings on record: primary human keratinocytes with fibroblasts; actives raise or lower the signal. In outline:
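Human keratinocyte plus foreskin fibroblast primary co-culture was exposed to chemical for 24 h. ICAM-1 was then quantified by ELISA, and the data were fit bidirectionally against DMSO as the negative control and baseline.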

Read-out in assay [7]: Interferon-gamma inducible Protein 10 (IP10), CXCL10 (gene 3627)
Description: BSK_KF3CT_IP10: BioMAP Diversity Plus: KF3CT Assay for Interferon-gamma inducible Protein 10 (IP10) Biomarker Activity (AID 2283068). The settings on record: primary human keratinocytes with fibroblasts; actives raise or lower the signal. Put shortly: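 Human keratinocyte plus foreskin fibroblast primary co-culture exposed to test chemical for 24 h; IP-10 measured by ELISA. Concentration-response fitted bidirectionally against DMSO control as baseline.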

Assay [8] is described as follows: BSK_KF3CT_SRB: Viability Assessment in the BioMAP Diversity Plus: KF3CT Assay (AID 2283069).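 Also: total protein by sulforhodamine B staining as a cytotoxicity measure; read 24 h after compound addition; fitted for both signal gain and loss against DMSO baseline.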 The settings on record: primary human keratinocytes with fibroblasts. In outline: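 Keratinocytes co-cultured with foreskin fibroblasts (human primary); chemical added, 24 h; fix 10% TCA, stain 0.1% SRB, A560. Bidirectional fit vs DMSO.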
Read-out in assay [9]: Interleukin-1 alpha (IL1a), IL1A (gene 3552)
Description: BSK_KF3CT_IL1a: BioMAP Diversity Plus: KF3CT Assay for Interleukin-1 alpha (IL1a) Biomarker Activity (AID 2283070). The settings on record: primary human keratinocytes with fibroblasts; actives raise or lower the signal. Put shortly: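 Chemicals were dosed onto co-cultured human keratinocytes and foreskin fibroblasts, IL-1a was quantified by ELISA at 24 h, and activity was fitted in both directions relative to DMSO controls.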

Read-out in assay [10]: TIMP metallopeptidase inhibitor 2 (TIMP2), TIMP2 (gene 7077)
Description: BSK_KF3CT_TIMP2: BioMAP Diversity Plus: KF3CT Assay for TIMP metallopeptidase inhibitor 2 (TIMP2) Biomarker Activity (AID 2283071). The settings on record: primary human keratinocytes with fibroblasts; actives raise or lower the signal. Put shortly: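 Cells: human keratinocytes co-cultured with foreskin fibroblasts. Treat with chemical, 24 h. Measure TIMP-2 by ELISA; fit curves bidirectionally vs DMSO baseline.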

Read-out in assay [11]: Transforming growth factor beta 1 (TGFb1), TGFB1 (gene 7040)
Description: BSK_KF3CT_TGFb1: BioMAP Diversity Plus: KF3CT Assay for Transforming growth factor beta 1 (TGFb1) Biomarker Activity (AID 2283072). The settings on record: primary human keratinocytes with fibroblasts; actives raise or lower the signal. In outline: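 Primary human skin cells (keratinocytes, foreskin fibroblasts) were co-cultured, exposed to test chemical and sampled at 24 h. TGF-b1 levels were measured by ELISA and fitted bidirectionally relative to DMSO.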

Read-out in assay [12]: C-C motif chemokine 2 (Homo sapiens) (UniProt P13500)
Description: BSK_KF3CT_MCP1: BioMAP Diversity Plus: KF3CT Assay for Monocyte Chemoattractant Protein 1 (MCP1/CCL2) Biomarker Activity (AID 2283073). The settings on record: primary human keratinocytes with fibroblasts; actives raise or lower the signal. Put shortly:
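Human keratinocyte plus foreskin fibroblast primary co-culture exposed to chemical for 24 h. MCP-1 levels measured by ELISA. Bidirectional curve fitting relative to DMSO negative control as baseline.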

Read-out in assay [13]: Matrix Metallopeptidase 9 (MMP9), MMP9 (gene 4318)
Description: BSK_KF3CT_MMP9: BioMAP Diversity Plus: KF3CT Assay for Matrix Metallopeptidase 9 (MMP9) Biomarker Activity (AID 2283074).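 As to AC50: MMP9 protein level quantified by ELISA in the co-culture.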 The settings on record: primary human keratinocytes with fibroblasts; actives raise or lower the signal. Put shortly: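 Human keratinocyte/foreskin fibroblast co-culture; compound added; 24 h; MMP-9 by ELISA; bidirectional fit vs DMSO baseline.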

Read-out in assay [14]: urokinase plasminogen activator (uPA), PLAU (gene 5328)
Description: BSK_KF3CT_uPA: BioMAP Diversity Plus: KF3CT Assay for urokinase plasminogen activator (uPA) Biomarker Activity (AID 2283075). The settings on record: primary human keratinocytes with fibroblasts; actives raise or lower the signal. Put shortly: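 ELISA readout of uPA, analyzed for signal gain or loss relative to DMSO, from a human primary keratinocyte–foreskin fibroblast co-culture measured 24 h after chemical treatment.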

Read-out in a further assay: CD40, CD40 (gene 958)
Description: BSK_LPS_CD40: BioMAP Diversity Plus: LPS Assay for CD40 Biomarker Activity (AID 2283076). The settings on record: primary human HUVEC with PBMC; actives raise or lower the signal. In outline:
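Primary human umbilical vein endothelial cells co-cultured with peripheral blood mononuclear cells, LPS-stimulated, were dosed with chemical and read 24 h later. CD40 levels were measured by ELISA and fitted bidirectionally against DMSO as negative control and baseline.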

Read-out in assay [15]: E-selectin (Homo sapiens) (UniProt P16581)
Description: BSK_LPS_Eselectin: BioMAP Diversity Plus: LPS Assay for Eselectin Biomarker Activity (AID 2283077). The settings on record: primary human HUVEC with PBMC; actives raise or lower the signal. Put shortly:
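Human umbilical vein endothelial cells co-cultured with peripheral blood mononuclear cells under LPS stimulation; E-selectin measured by ELISA 24 h after chemical dosing. Activity fitted bidirectionally against DMSO as negative control and baseline.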

Read-out in assay [16]: Interleukin-8 (IL8), CXCL8 (gene 3576)
Description: BSK_LPS_IL8: BioMAP Diversity Plus: LPS Assay for Interleukin-8 (IL8) Biomarker Activity (AID 2283078). The settings on record: primary human HUVEC with PBMC; actives raise or lower the signal. In outline:
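Human umbilical vein endothelial cells co-cultured with PBMC were stimulated with LPS; IL-8 levels were measured by ELISA 24 h after chemical dosing. Activity was fitted bidirectionally against DMSO as negative control and baseline.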

A short description of assay [17]: BSK_LPS_SRB: Viability Assessment in the BioMAP Diversity Plus: LPS Assay (AID 2283079).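 Also: total protein by sulforhodamine B absorbance as a cytotoxicity measure; measured one day after compound addition; fitted in both directions against DMSO so loss or gain of signal counts.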 The settings on record: primary human HUVEC with PBMC. Put shortly:
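Human umbilical vein endothelial cells co-cultured with PBMC (LPS system) were dosed for 24 h. Total protein was stained with 0.1% sulforhodamine B after 10% TCA fixation, read at 560 nm, and fitted bidirectionally against DMSO baseline.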

Read-out in assay [18]: Interleukin-1 alpha (IL1a), IL1A (gene 3552)
Description: BSK_LPS_IL1a: BioMAP Diversity Plus: LPS Assay for Interleukin-1 alpha (IL1a) Biomarker Activity (AID 2283080). The settings on record: primary human HUVEC with PBMC; actives raise or lower the signal. In outline: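 Human umbilical vein endothelial cells co-cultured with peripheral blood mononuclear cells were LPS-stimulated and exposed to test chemicals for 24 h. IL-1 alpha was quantified by ELISA, with bidirectional curve fitting against DMSO as the negative control and baseline.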

Read-out in assay [19]: Monocyte Chemoattractant Protein-1 (MCP1), CCL2 (gene 6347)
Description: BSK_LPS_MCP1: BioMAP Diversity Plus: LPS Assay for Monocyte Chemoattractant Protein-1 (MCP1) Biomarker Activity (AID 2283081).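 As to AC50: co-culture stimulated with LPS; secreted MCP-1 protein quantified by ELISA in culture supernatant.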 The settings on record: primary human HUVEC with PBMC; actives raise or lower the signal. In outline: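 HUVEC plus PBMC co-culture (human primary cells, LPS system) exposed to test chemical for 24 h; MCP-1 measured by ELISA. Bidirectional curve fitting against DMSO baseline; parallel SRB total-protein staining flags overt cytotoxicity.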

Sequence of E-selectin (Homo sapiens) (P16581 whole entry, looked up): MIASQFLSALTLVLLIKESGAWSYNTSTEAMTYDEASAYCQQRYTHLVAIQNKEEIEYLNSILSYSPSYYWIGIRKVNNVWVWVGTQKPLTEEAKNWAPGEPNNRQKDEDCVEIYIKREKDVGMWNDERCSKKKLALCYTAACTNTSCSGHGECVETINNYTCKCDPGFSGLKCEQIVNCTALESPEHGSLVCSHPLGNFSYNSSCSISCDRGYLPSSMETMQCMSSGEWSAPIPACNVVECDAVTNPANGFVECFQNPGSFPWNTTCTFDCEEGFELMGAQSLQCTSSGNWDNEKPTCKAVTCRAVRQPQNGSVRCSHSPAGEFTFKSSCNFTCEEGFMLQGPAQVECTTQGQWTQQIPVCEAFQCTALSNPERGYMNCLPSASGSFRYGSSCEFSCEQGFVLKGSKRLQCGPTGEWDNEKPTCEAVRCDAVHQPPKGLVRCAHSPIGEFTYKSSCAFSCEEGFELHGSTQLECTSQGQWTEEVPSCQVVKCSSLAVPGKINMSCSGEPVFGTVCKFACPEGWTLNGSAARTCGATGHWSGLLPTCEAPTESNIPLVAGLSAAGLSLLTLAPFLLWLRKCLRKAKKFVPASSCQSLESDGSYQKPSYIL

On to `CC(C)c1cccc(C(C)C)c1N1C(=O)c2ccc(O)cc2C1=O`, for which the half-maximal activity concentration (AC50) was 5.39 µM (active) in assay [1]; 31.9 µM (active) in assay [2]; 13.8 µM (active) in assay [4]; 22 µM (active) in assay [5]; 26 µM (active) in assay [7]; 29.1 µM (active) in assay [8]. The concentration at half-maximal activity (AC50) in assay [9] was 30.9 µM (active); in assay [10] it was 29.2 µM (active); in assay [11], 29.4 µM (active); in assay [13] it was 23.2 µM (active); in assay [14] it was 36.7 µM (active); with CD40, CD40 (gene 958), 8.13 µM (active). In addition, the half-maximal activity concentration (AC50) in assay [15] was 18.9 µM (active); in [17], 17.4 µM (active); in assay [19], 34.8 µM (active). Further, the result in assay [3], in assay [6], in assay [12], in [16] and in assay [18] was inactive.
Regarding `O=C(O)c1cccc(N(Cc2cccnc2)c2ccc(OC(F)F)c(OC(F)F)c2)c1`, the outcome in [1], in assay [2], in [3], in [6], in [7] and in assay [8] was inactive. For the same compound, the outcome in assay [9], in [10], in assay [11], in [12], in assay [13] and in assay [14] was inactive. Further, the outcome with CD40, CD40 (gene 958) is “inactive”; in assay [17], “inactive”. Moreover, the AC50 in [4] was 1.27 µM (active); in assay [5], 1.26 µM (active); in [15], 11 µM (active); in assay [16], 9.79 µM (active); in assay [18] it was 20 µM (active); in [19], 10.7 µM (active).
Regarding `O=C(O)c1cccc(Oc2ccccc2)c1`, the result in [1], in assay [2], in [3], in assay [4], in assay [5] and in assay [6] was inactive. The result in [7], in [8], in assay [9], in [10], in assay [11] and in assay [12] was inactive. The outcome is “inactive” in assay [13]; “inactive” in assay [14]; “inactive” with CD40, CD40 (gene 958); “inactive” in assay [15]; “inactive” in [16]; “inactive” in assay [17]. For the same compound, the outcome in assay [18] and in assay [19] was inactive.
